Screening results: PubChem BioAssay, Broad Institute
Vif inh: HIV Vif inhibition; AID 602346; inhibition, % at 7.49 µM; HEK293T cells, Vif self-association by quenched fluorescence, imaging, 24 h; 340,000 tested, 0.35% active; in the data active = inhibition above about 50%, passing the limit was not always enough
PvdQ inh: blocks Pseudomonas aeruginosa PvdQ acylase activity; purified PvdQ acylase, fluorescence plate reader; inhibition, % at 10 µM; AID 488965; 340,000 tested, 0.063% active; in the data active = inhibition above about 30%, passing the limit was not always enough;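 note: 0% = vehicle neutral wells and 100% = reference inhibitor wells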
ERp5 block: ERp5 (human) disulfide isomerase inhibition. Q15084. ERp5 insulin aggregation, absorbance 650 nm, 90 min. inhibition, % at 9.99 µM. 350,000 tested, 0.05% active;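 active = mean replicate inhibition above about 25%, with every replicate also reaching it, limit read from the data, passing the limit was not always enough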
Target sequence (Q15084 whole entry, looked up): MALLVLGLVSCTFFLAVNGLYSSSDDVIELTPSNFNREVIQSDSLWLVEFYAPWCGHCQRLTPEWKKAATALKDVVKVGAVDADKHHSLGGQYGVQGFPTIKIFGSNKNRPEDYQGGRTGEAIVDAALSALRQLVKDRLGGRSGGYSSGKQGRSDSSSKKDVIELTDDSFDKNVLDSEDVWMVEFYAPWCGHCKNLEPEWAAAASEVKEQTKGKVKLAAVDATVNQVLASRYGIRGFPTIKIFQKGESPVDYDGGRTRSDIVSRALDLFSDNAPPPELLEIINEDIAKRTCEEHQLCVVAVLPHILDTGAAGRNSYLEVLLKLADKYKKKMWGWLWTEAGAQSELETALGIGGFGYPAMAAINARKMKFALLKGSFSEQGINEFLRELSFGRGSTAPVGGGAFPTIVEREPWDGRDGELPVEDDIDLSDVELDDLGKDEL
PDI turbidity: PDI (human) enzyme inhibition; PDI insulin aggregation turbidity, A650, 90 min; inhibition, % at 10 µM; 350,000 tested, 0.052% active; AID 588391;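 active = mean inhibition across replicates of 30% or more, whatever share of single replicates reach that level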
AI-2 QS modul: modulates the Vibrio harveyi AI-2 quorum sensing system; Vibrio harveyi JMH597 AI-2 luminescence/OD600 ratio, 9 h; stronger effect = lower value; strain lacks LuxN and CqsS sensors; 0 = neutral-control median; activity change, % at 7.5 µM; 300,000 tested, 0.4% active; AID 2094; in the data active = activity change below about -75%, passing the limit was not always enough;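 note: luminescence divided by OD600 gain over 9 h not by final OD600 alone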
* hit, by the source's call. Shown are actives, neighbours in structure and some others; about 0.64% of the full set was active somewhere.

Results for O=C1C[C@H](c2ccc(O)cc2)Oc2cc(O[C@@H]3O[C@H](CO)[C@@H](O)[C@H](O)[C@H]3O)cc(O[C@@H]3O[C@H](CO)[C@@H](O)[C@H](O)[C@H]3O)c21 ?
Vif inh: -2; PvdQ inh: 2; ERp5 block: 0; PDI turbidity: 39*

What do the screens show for `C[C@H](CO)N1C[C@H](C)[C@@H](CN(C)Cc2ccc(C(F)(F)F)cc2)Oc2ccc(NS(C)(=O)=O)cc2C1=O`?
ERp5 block: -1

How did CCN(CC)S(=O)(=O)c1ccc(NC(=S)NC(=O)C2CCC2)cc1 do in these assays?
PvdQ inh: -12; ERp5 block: 5; PDI turbidity: 5; AI-2 QS modul: 11

How did Cc1cc(C)c2c(=O)n3c(nc2c1)C(Cc1ccc(O)cc1)NC(=O)c1cccnc1-3 (stereo not given) do in these assays?
Vif inh: -13; ERp5 block: -2; PDI turbidity: 44*

How did CCCCCCOC(=O)C(C#N)c1nc2ccccc2nc1N1CCOCC1 (stereo not given) do in these assays?
Vif inh: 182*; PvdQ inh: -7; PDI turbidity: 8; AI-2 QS modul: 3

What do the screens show for `CC1OC(Oc2c(-c3cc(O)c(O)c(O)c3)oc3cc(O)cc(O)c3c2=O)C(O)C(O)C1O` (stereo not given)?
Vif inh: 5; PvdQ inh: -15; ERp5 block: 5; AI-2 QS modul: 16

What do the screens show for `COc1ccc(-c2csc(-c3cccnc3)n2)cc1C`?
Vif inh: 115*; PvdQ inh: -1; ERp5 block: -3; PDI turbidity: -4; AI-2 QS modul: 15

How did Cc1ccc(C(=O)Cn2nnc(-c3ccccc3-n3cnnn3)n2)cc1 do in these assays?
Vif inh: 5; PvdQ inh: -8; PDI turbidity: -12; AI-2 QS modul: -6

What do the screens show for `O=C(C[C@@H]1CC[C@@H]2[C@H](COC[C@@H](O)CN2S(=O)(=O)c2ccccc2)O1)NCCN1CCCC1`?
ERp5 block: 43*

Results for COCCSc1nnc(NS(=O)(=O)c2ccccc2)s1 ?
Vif inh: 56*; PvdQ inh: 7; ERp5 block: 4; PDI turbidity: 11; AI-2 QS modul: 44

How did Cc1cccc(Nc2nc(-c3ccc(O)c(O)c3)cs2)n1 do in these assays?
Vif inh: 64*; PvdQ inh: -1; ERp5 block: -7; PDI turbidity: -1; AI-2 QS modul: 13

What do the screens show for `COCC#Cc1ccc2c(c1)O[C@H](CN(C)C)[C@@H](C)CN([C@H](C)CO)S2(=O)=O`?
ERp5 block: -1

Results for O=C(c1cccs1)N1CCN(C(=O)c2cccs2)C1=S ?
Vif inh: 76*; PvdQ inh: -13; ERp5 block: 2; PDI turbidity: 8

Results for O=C(C[C@@H]1C[C@@H]2c3cc(NC(=O)CC4CC4)ccc3O[C@@H]2[C@H](CO)O1)NCc1ccccc1 ?
ERp5 block: 0

Results for COc1ccc(C(=O)/C=C/c2ccccc2)c(O)c1 ?
Vif inh: -2; PvdQ inh: 9; ERp5 block: 4; AI-2 QS modul: 25

What do the screens show for `S=C(NCc1cccnc1)Nc1ccc(Oc2ccccc2)cc1`?
Vif inh: 22; PvdQ inh: 0; ERp5 block: -3; PDI turbidity: 6; AI-2 QS modul: -4

How did CC1CCN(c2ccc3c(c2)S(=O)(=O)c2cccc(C(=O)NCc4cccc(F)c4)c2C3=O)CC1 do in these assays?
Vif inh: 8; PvdQ inh: -10; ERp5 block: -1; PDI turbidity: -4

What do the screens show for `O=C(C[C@@H]1CC[C@@H]2[C@H](COC[C@@H](O)CN2C(=O)c2ccc3c(c2)OCO3)O1)NCCN1CCCCC1`?
ERp5 block: 1

What do the screens show for `O=C(C[C@H]1C[C@H]2c3cc(NC(=O)Cc4ccncc4)ccc3O[C@H]2[C@H](CO)O1)NCCc1ccccc1`?
ERp5 block: 0

Results for CCC1(CC)NC(=O)N(CC(=O)OC(C)C(=O)Nc2ccc(NC(C)=O)cc2)C1=O (stereo not given) ?
Vif inh: 18; PvdQ inh: -16; ERp5 block: 28*; PDI turbidity: 0; AI-2 QS modul: 14

How did C[C@@H]1CN([C@@H](C)CO)S(=O)(=O)c2ccc(C#Cc3cccnc3)cc2O[C@H]1CN(C)C(=O)CN(C)C do in these assays?
ERp5 block: 54*

How did N#C/C(=C/c1ccco1)c1nc2ccccc2s1 do in these assays?
Vif inh: -8; PvdQ inh: 41*; PDI turbidity: -8; AI-2 QS modul: 3
